The list is not random: actives were taken first. Their share in the collection is about 14%.
LASV entry inh – inhibitors of Lassa virus binding or cell entry. AID 540256. Potency, µM (doses to about 37.9 µM), inactives show top-dose activity change, negative = inhibition, hits mostly inhibitors. Lassa virus pseudotype entry inhibition, cell reporter. 300,000 tested, 1.2% active; calls by dose curve; tested in HEK293 cells; further: potency means the concentration at half of the fitted maximal effect; nearly all actives have a fitted effect of over 50% in size
Pf growth 96h – P. falciparum growth inhibition at 96 hour, primary screen for plastid delayed-death inhibitors. P. falciparum luciferase reporter growth, 96 h. Potency, µM (top dose mostly 28.7 µM), inactives show at the top dose activity change, negative = inhibition, actives largely listed as inhibitors. 320,000 tested, 6.9% active. AID 504834; further: potency means the concentration at half of the fitted maximal effect
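Two-generation exposure (96 h) targets delayed-death phenotype. Reporter parasites carrying integrated firefly luciferase, in red cells at 2% hematocrit and 0.05% parasitemia final, kept at 37 C, 5% CO2; luminescence loss indicates inhibition.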
HCMV inh – blocks human cytomegalovirus replication. HFF cells, HCMV-luciferase reporter, 72 h; stronger effect = lower value. activity change, negative = inhibition, % at 57.5 µM. 410,000 tested, 4.5% active; in the data active means activity change below about -60%; inconclusive means no clear call, values can overlap the other calls; inactive means above about -39%
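Inhibition of viral replication was scored as loss of reporter luminescence in HFFs infected with HCMV-luciferase (MOI 1 PFU/cell) for 72 h; compounds tested at 2 doses, normalized to buffer and Salinomycin controls.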
HCV inhibitor – inhibitors of hepatitis C virus infection; Huh7.5.1 HCVcc-Cre infection, luciferase reporter, 44 h; Potency, µM (titrated, usually from 41.8 µM), without a hit: at the top dose activity change, negative = inhibition, hits mostly inhibitors; 340,000 tested, 3.4% active; further: potency means the concentration at half of the fitted maximal effect
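Whole-lifecycle infectious HCVcc-Cre system; cells 1,000/well, compound then virus (~0.5 moi) added 4 h after plating, 44 h culture. Luciferase read 15 sec following 15 min substrate incubation, room temp.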
MARV entry inh – inhibitors of Marburg virus binding or cell entry. Potency, µM (highest dose often 37.8 µM), for the others: at the top dose activity change, negative = inhibition, usual class: inhibitors. AID 540276. 300,000 tested, 1.8% active. Marburg virus pseudotyped entry inhibition, cell reporter; calls by dose curve; tested in HEK293 cells; further: potency means the concentration at half of the fitted maximal effect
Pf growth 48h – P. falciparum growth inhibition at 48 hours (one generation). Potency, µM (top dose mostly 28.7 µM), inactives show at the top dose activity change, negative = inhibition, hits mostly inhibitors. AID 504832. P. falciparum luciferase growth in erythrocytes, 48 h. 310,000 tested, 5.9% active; further: potency means the concentration at half of the fitted maximal effect
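Luciferase-expressing parasites in RBCs, 2% Hct / 0.1% parasitemia final; RPMI 1640 + 0.5% Albumax; 37 C, 5% CO2, one generation; luminescence read-out, lower signal = inhibition.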
The depositor's hits bear a star; u = inconclusive; x = not tested or not shown; + = active, no number; [ ] = dose if it differs, or a comment. Unless noted, the call rests on the fitted dose curve; in most records, active means well fitted inhibition curve with a large enough effect; inconclusive means small, poorly fitted or top-dose-only effect, or another doubt; inactive means no such curve, though single readings can be large or run the other way. On the % scale 0 is the no-effect control and ±100 the full control effect.

SMILES | LASV entry inh | Pf growth 96h | HCMV inh | HCV inhibitor | MARV entry inh | Pf growth 48h
CCOC(=O)Cn1c(=O)oc2ccc(C)cc21 | 0.6% | u | 2.3 | 4.3% | u | 45.2%
Cc1cccc2c1-c1sc(C(=O)Nc3ccccc3C(N)=O)cc1CO2 | x | x | 101.5 | x | u | x
CCOC(=O)C1C(C(=O)OC)=C(c2ccc(OC)cc2)c2ccccc2N1S(=O)(=O)C(F)(F)F (stereo not drawn) | x | x | -28.1 | 11.2µM* | x | x
COc1ccc(-n2ncc3c2CC(C)(C)CC3NC(=O)CCCN2CCCC2=O)cc1 (stereo not drawn) | x | 26.2% | 0.0 | 14.9% | x | -8.6%
CN(C)CCCNc1ccc(-c2cc(Nc3cccc(Cl)c3)ncn2)cn1 | x | 0.928µM* | -37.5 | u | x | 1.85µM*
COc1ccc(CNc2oc(-c3ccccc3)nc2C#N)cc1 | x | 8.28µM* | 52.4 | -14.2% | x | 20.2%
COc1ccc(/C=N/NC(=O)c2ccc(N(C)S(=O)(=O)c3ccccc3)cc2)cc1 | x | 36.3% | -29.7 | 12.6µM* | x | u
O=C(Nc1ccc(Cl)c(S(=O)(=O)N2CCCCC2)c1)c1cnccn1 | x | u | -2.7 | -8.4% | x | u
CCOC(=O)Cn1c(CN(Cc2ccccc2)Cc2ccccc2)nc2c1c(=O)n(C)c(=O)n2C | u | u | 31.5 | u | -15.8% | 5.86µM*
CC(=O)N1CCN(S(=O)(=O)c2cccc(C(=O)N(Cc3ccccc3)c3ccc(C)cc3)c2)CC1 | -23.8% | u | u | -3.4% | u | 5.86µM*
CN1C(=O)/C(=C/c2ccc(OCc3cccc(F)c3)cc2)NC1=S | -5.5% | u | -13.8 | 4.1% | u | 10.1%
CCCCCCCN=CC1=C(O)CC(c2ccccc2)CC1=O (stereo not drawn) | -7.5% | -7.3% | -28.9 | 28.6% | 2.4% | -10.2%
COc1ccc(-n2nc(C(=O)NCC(=O)NCCCN3CC(C)CC(C)C3)c3ccccc3c2=O)cc1Cl (stereo not drawn) | -1.6%[46.1 µM] | 28.8% | -18.4 | u | u | 6.57µM*
COc1ccc(OC)c(C(c2nnnn2Cc2ccco2)N2CCN(C)CC2)c1 (stereo not drawn) | x | u | -29.8 | 4.6% | x | 2.9%
CN(c1ccccc1)S(=O)(=O)c1ccc(Cl)c(C(=O)Nc2ccc(-c3nc4ccccc4[nH]3)cc2)c1 | u | u | -32.2 | u | u | u
O=C(Nc1ccccc1C(=O)N1CCCCC1)c1cccs1 | x | 6.57µM* | 108.1 | -3.6% | x | 17.0%
CC(=O)Nc1ccc2nc(-c3ccccn3)[nH]c2c1 | u | u | 49.1 | 2.9% | 9.9% | 100.4%
CC(=O)c1ccc(NC(=O)Nc2ccccc2)cc1 | 8.2µM* | x | 88.7 | -4.1% | u | 114.4%
CCOC(=O)CC1(Cc2ccccc2)Oc2ccccc2O1 | x | x | -35.3 | x | x | x
Cc1ccc2nc(-c3ccccc3)cc(C(=O)N(C)CC(=O)Nc3ccccc3Br)c2c1 | u | u | -19.4 | u | 11.2µM* | 13.1µM*
COc1ccc(/C=C/C(=O)Nc2cccc(S(=O)(=O)N3CCCC3)c2)cc1OC | u | u | u | 10µM* | u | 13.1µM*
Cc1ccccc1NS(=O)(=O)c1ccc2c(c1)NC(=O)CCS2 | u | 11.7µM* | -28.2 | -14.9% | u | -23.3%
CC(Sc1nc(-c2ccccc2)c(C#N)c(=O)[nH]1)C(=O)Nc1ccc(F)cc1 (stereo not drawn) | 5.9%[46.1 µM] | x | -13.3 | x | -9.3%[46.1 µM] | x
CCCOc1ncnc2c1[nH]c1ccc(C)cc12 | x | 349.1% | x | 12.6µM* | x | 15.8%
Cc1nn(-c2ccccc2)c(C)c1C(=O)OCC(=O)NC12CC3CC(CC(C3)C1)C2 | u | 10.4µM* | -31.3 | -20.5% | -17.2% | u
C[C@@H]1CN([C@H](C)CO)C(=O)c2cc(C#C[C@@H](C)O)cnc2O[C@H]1CN(C)C(=O)c1ccc(F)cc1 | x | x | 4.1 | x | x | x
O=C1c2ccccc2NC(c2cc(Cl)cc(Cl)c2O)N1CCc1ccccn1 (stereo not drawn) | x | x | 92.1 | x | x | x
